Source: PubChem (National Center for Advancing Translational Sciences (NCATS))
TDP1 cell CPT: DT40-hTDP1 cell growth loss with CPT; chicken DT40 Tdp1-/-;hTDP1 cells + 20 nM CPT, ATP luminescence, 48 h; Potency, µM (top dose mostly 46.2 µM), for inactives: at the highest dose activity change, negative = growth inhibition, usual class: inhibitors; 12% of 420,000 active; also: nearly all actives have a fitted effect of over 55% in size
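Chicken DT40 Tdp1-/- cells stably complemented with human TDP1 were seeded at 400 cells/well in medium containing 20 nM camptothecin, exposed to pin-transferred compounds, and grown at 37 °C for at least 48 hr. Viability was read as ATP luminescence.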
ELG1 DNA repair: ELG1-dependent DNA repair inhibition; HEK293T ELG1-luciferase reporter, luminescence, 16 h; DNA damage induced by 5-fluorouridine; Potency, µM (top dose mostly 46.1 µM), without a hit: at the top dose activity change, negative = inhibition, actives largely listed as inhibitors; 2.3% of 330,000 active; also: nearly all actives have a fitted effect of over 55% in size
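In this reporter screen, reduction of luminescence relative to DMSO vehicle indicated activity. Compounds and 5-fluorouridine were added together to 2,000 cells per well, incubated for 16 hr at 37 °C, then developed with ONE-Glo.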
ALOX12 inh: ALOX12 (human) lipoxygenase inhibition; Potency, µM (highest dose often 108 µM), for the others: at the highest dose activity change, negative = inhibition, usual class: inhibitors; P18054; purified 12hLO, xylenol orange hydroperoxide absorbance; 1.1% of 580,000 active
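Purified human 12hLO at 150 nM in 25 mM Hepes, 0.01% Triton X-100, pH 7.0, preincubated 15 min at room temperature with compound. Reaction started with 40 uM arachidonic acid, 30 min at room temperature. Hydroperoxide measured by Fe-xylenol orange, 573/405 nm absorbance ratio.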
RORgamma inh: blocks mouse ROR gamma transcriptional activity; AID 2551; Drosophila S2 Gal4-RORgamma UAS-luciferase reporter, 20 h; 5.4% of 310,000 active; Potency, µM (doses to about 53.6 µM), for the others: at the highest dose activity change, negative = inhibition, usual class: inhibitors; also: nearly all actives have a fitted effect of over 60% in size
Target sequence (P51450 whole entry, looked up, the tested form may be a part): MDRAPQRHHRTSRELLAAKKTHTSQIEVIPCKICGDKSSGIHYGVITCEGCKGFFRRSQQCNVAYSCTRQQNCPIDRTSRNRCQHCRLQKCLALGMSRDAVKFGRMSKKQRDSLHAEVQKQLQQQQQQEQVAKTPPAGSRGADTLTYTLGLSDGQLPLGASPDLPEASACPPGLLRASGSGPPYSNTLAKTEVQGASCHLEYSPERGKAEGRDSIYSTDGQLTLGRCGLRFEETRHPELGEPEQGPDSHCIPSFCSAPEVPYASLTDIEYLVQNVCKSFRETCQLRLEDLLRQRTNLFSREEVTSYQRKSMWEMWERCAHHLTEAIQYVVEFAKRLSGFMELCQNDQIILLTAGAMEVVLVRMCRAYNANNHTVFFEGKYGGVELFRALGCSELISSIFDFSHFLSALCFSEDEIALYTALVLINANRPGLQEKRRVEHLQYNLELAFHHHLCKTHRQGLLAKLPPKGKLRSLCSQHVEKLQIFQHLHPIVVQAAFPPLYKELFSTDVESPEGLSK
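Stably transfected Drosophila Schneider cells are the test system, with ROR gamma fused to Gal4 and luciferase under UAS control; luminescence is read after 20 hr of 700 uM copper sulfate induction at ambient temperature.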
VP16 counter: Gal4-VP16 reporter inhibition counter-screen. 3.5% of 310,000 active. Drosophila S2 Gal4-VP16 UAS-luciferase, luminescence, 20 h. Potency, µM (highest dose often 53.6 µM), inactives show at the highest dose activity, negative = inhibition, actives largely listed as inhibitors;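 also: Gal4-VP16 expression switched on by copper sulfate through the metallothionein promoter; nearly all actives have a fitted effect of over 50% in size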
TDP1 cell noCPT: qHTS for Inhibitors of human tyrosyl-DNA phosphodiesterase 1 (TDP1): qHTS in cells in absence of CPT; DT40 Tdp1-/- hTDP1 cells, no CPT, ATP luminescence, 48 h; 15% of 420,000 active; Potency, µM (series often up to 46.2 µM), for inactives: at the top dose activity change, negative = growth inhibition, hits mostly inhibitors; also: nearly all actives have a fitted effect of over 55% in size
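Camptothecin absent (DMSO only). Human TDP1-complemented DT40 knockout cells, 400 cells/well, 37 °C for minimum 48 hr; ATP measured via CellTiter-Glo, 30 min dark incubation, luminescence.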
Starred values were filed as active, the others as inactive; u = inconclusive; x = no result shown; [ ] = remark or other dose. Shown are actives, neighbours in structure and some others; about 15% of the full set was active somewhere. Calls follow the shape of the dose curve; as a rule, active = well fitted curve in the direction sought with a large enough effect; inconclusive = small, poorly fitted or top-dose-only effect, or another doubt; inactive = no such curve, though single readings can be large; an effect the other way counts as inactive or inconclusive. % is scaled to controls: 0 for no effect and ±100 for the full control effect; potency is read from the fitted curve at half-maximal effect.

SMILES | TDP1 cell CPT | ELG1 DNA repair | ALOX12 inh | RORgamma inh | VP16 counter | TDP1 cell noCPT
Cc1cccc(N(CC(=O)Nc2ccccc2C(=O)NCC2CCCO2)S(C)(=O)=O)c1C (centres undefined) | x | x | -35% | x | x | x
O=C1CCN(C(=O)c2cccs2)CCCC(CO)CCN1 (centres undefined) | x | x | 14% | x | x | x
NS(=O)(=O)c1ccc(NC(=O)c2cccc3cc4ccccc4nc23)cc1 | 5.8µM* | x | -7% | x | x | 5.2µM*
CC[C@@H]1C/C=C\Cc2ccccc2[C@H](C(=O)C[C@@H](O)CC(C)=O)OC1=O | 13µM* | -7% | -8% | x | x | u
Cc1ccccc1-c1cccc2[nH]c3c(c12)CCN1C(=O)[C@H]2[C@H](C)ON(C)[C@H]2C[C@@H]31 | x | x | -11% | x | x | x
CCc1c(C)nc2ncnn2c1N1CCCC(C(=O)NCc2ccc3c(c2)OCO3)C1 (centres undefined) | u | u | -2% | u | u | 21µM*
Cc1cccc(CN2C(=O)/C(=C\c3ccc(C(=O)NCCCN4CCN(C)CC4)cc3)Oc3ccccc32)c1 | x | -13% | u | u | u | x
CCN1CCN(c2ncnc3c2cnn3-c2ccc(C)c(Cl)c2)CC1 | -18% | x | u | x | x | -21%
COc1cccc(-c2cc3nc(-c4ccccc4)cc(=O)n3[nH]2)c1 | 2.6µM* | u | 0% | -27% | 13% | 2.6µM*
COC(=O)c1cccc(-c2nc(C3CC(=O)N(c4ccc(Cl)cc4)C3)no2)c1 (centres undefined) | x | x | 6% | x | x | x
O=C(CCc1ccccc1)NC(=S)NCc1ccco1 | 12% | 6% | -24% | 7.9µM* | u | 21µM*
CC(=O)Nc1ccc(OCC(O)Cn2c3ccccc3c3ccccc32)c(C)c1 (centres undefined) | u | u | -18% | u | -15% | 18µM*
CC(C)CCNC(=O)c1c(-n2cnnn2)sc2c1CCCC2 | x | x | 2% | x | x | x
Cc1oc(-c2cccc(Cl)c2)nc1CSc1nc2ncccc2[nH]1 | u | x | 0% | x | x | 21µM*
CCOc1ccc(NC(=O)CSc2nc3ccccc3c(=O)n2CCn2cc(Cl)cn2)cc1 | x | x | -11% | x | x | x
Cn1c(/C(C#N)=C/c2ccc(-c3ccc(S(N)(=O)=O)cc3)o2)nc2ccccc21 | 13µM* | u | -6% | -8% | -24% | 15µM*
CC(C)c1ccc(OCC(=O)Nc2cc(C(F)(F)F)ccc2N2CCOCC2)cc1 | x | x | 1% | x | x | x
CCN(CC)S(=O)(=O)c1cc(C(=O)OCc2nc3ccccc3nc2C)ccc1C | x | x | -9% | x | x | x
Cc1sc2ncnc(N=Nc3c(O)[nH]c4ccccc34)c2c1C | -8% | -27% | 1% | -6%[10 µM] | 10% | 23µM*
COCCNc1nc(-c2ccccc2)nc2ccccc12 | 3% | -9% | 37% | -12% | -3% | u
Cc1cccc(C)c1NC(=O)COC(=O)c1ccc2c(c1)OCO2 | -4% | 8% | 0% | 22% | -5% | u
COC(=O)c1ccc(NC(=O)CSC2=Nc3ccccc3C3CC=NN23)cc1 (centres undefined) | 23µM* | u | x | -22% | -2% | 23µM*
COc1ccc(-n2nc(C(=O)N3CCCC(C)C3)c3c4ccccc4n(C)c3c2=O)cc1 (centres undefined) | 26µM* | x | u | x | x | u
Cc1ccc(-c2cc(C(=O)Nc3ccc(S(=O)(=O)N4CCCCC4C)cc3)no2)cc1 (centres undefined) | x | x | -28% | x | x | x
COc1ccc(NC(=O)CCS(=O)(=O)c2nc(-c3ccc4c(c3)OCO4)cc(C(F)(F)F)n2)cc1 | 6.5µM* | x | -24% | x | x | 7.3µM*
SMILES | TDP1 cell CPT | ELG1 DNA repair | ALOX12 inh | RORgamma inh | VP16 counter | TDP1 cell noCPT
Cc1cc(C)n(-c2nc3ccccc3nc2N2CCCC2)n1 | -16% | 0% | 13% | -17% | -1% | -20%
Cc1ccc(-c2nnc(Nc3cccc(Cl)c3)c3ccccc23)cc1S(=O)(=O)N1CCOCC1 | 16µM* | x | u | x | x | 4.1µM*
COc1cccc2c(C)nc(Nc3nc(-c4ccccc4)cc(=O)[nH]3)nc12 | x | x | 0% | x | x | x
CC1=C(C(=O)Nc2ccccc2)C(c2ccc(C(C)(C)C)cc2)NC(=S)N1 (centres undefined) | x | x | 40µM* | x | x | x
Cc1ccc(C(=O)/C(=C/c2ccc(F)cc2)c2nc3ccccc3o2)cc1 | x | x | 7% | x | x | x
Cc1cc(NC(=O)c2ccc(C)s2)n(-c2nc3ccccc3[nH]2)n1 | u | u | -3% | 5% | -9% | 21µM*
COc1ccc(C)cc1NC(=O)Cn1nc(C(=O)O)c2ccccc2c1=O | x | x | 13% | x | x | x
Cc1nc2cc(NS(=O)(=O)c3ccccc3C(F)(F)F)ccc2o1 | x | x | 23% | x | x | x
COc1ccccc1NC(=S)Nc1ccc2cn[nH]c2c1 | 13% | 14% | 47% | 18% | -1% | -10%
CCOC(=O)CC(NS(=O)(=O)c1cc(-c2cc(C)no2)ccc1C)c1ccc(C)cc1 (centres undefined) | 21µM* | x | -28% | x | x | 8.2µM*
C[C@H]1CN([C@@H](C)CO)C(=O)CCCn2nncc2CO[C@@H]1CN(C)Cc1ccccc1C(F)(F)F | 18µM* | x | u | x | x | -21%
COc1ccc(N(C(=O)Cc2cccs2)C(C(=O)NC2CCCCC2)c2cccn2C)cc1OC (centres undefined) | -1% | -4% | 0% | 35% | 1% | -18%
Fc1ccccc1NC(=S)Nc1ccc(Br)cc1 | 15µM* | -6% | -29% | 11µM* | u | 23µM*
Cc1ncsc1-c1nc(CC2CCN(C)CC2)nn1Cc1ccccc1 | x | x | 4% | x | x | x
CNC(=O)CC1C(=O)N(c2ccc(Cl)cc2)C(=S)N1CCc1ccc(OC)c(OC)c1 (centres undefined) | u | u | -28% | u | -25% | 9.2µM*
COc1ccc(NC2CCCN(C(=O)c3cccnc3)C2)cc1 (centres undefined) | 2% | 24% | 4% | -1% | -11% | -25%
Cc1cccc(C)c1NC(=O)c1cn(-c2ccccc2)nc1-c1ccccc1 | -2% | u | -2% | 5% | -8% | u
Nc1c(C(=O)Nc2ccccc2)c2nc3ccccc3nc2n1-c1ccc(O)cc1 | 10µM* | u | 0% | -44% | u | 2.1µM*
O=C(COc1ccccc1)Nc1nnc(-c2ccccc2Cl)o1 | -20% | x | 0% | x | x | -24%
CCN1CCN(S(=O)(=O)c2ccc(Cl)c(C(=O)N(C)Cc3cccc(OC)c3)c2)CC1 | -21% | u | u | x | x | -19%
COc1ccccc1CNC[C@H]1Cn2cc(-c3ccccc3OC)nc2CO1 | x | x | 44%[176 µM] | x | x | x
